Experimental data as given in PubChem BioAssay AID1851 (National Center for Advancing Translational Sciences (NCATS), 2009).
Several values for one entry are separate records, joined by “and”; a condition that tells them apart may be missing. Equal entries are not always repeated. Hit rate of the full screen: of about 16,000 compounds, about 5,100 (32%) were called active. About 25% were inconclusive and are not listed. The list shows a part of the results. Unmarked numbers belong to inactive results. Calls follow the shape of the dose curve; as a rule, active = well fitted curve in the direction sought with a large enough effect; inconclusive = small, poorly fitted or top-dose-only effect, or effect the other way; inactive = no such curve, though single readings can be large or run the other way.
% is scaled to controls: 0 for no effect and ±100 for the full control effect.

The molecules below were run against Cytochrome P450 3A4 (Homo sapiens) (UniProt P08684) (assay: Cytochrome panel assay with activity outcomes). Conditions: recombinant CYP, pro-luciferin dealkylation, luminescence, p450-cyp3a4; series mostly up to 57.1 µM; activity, negative = inhibition: at the top concentration.
Chain of Cytochrome P450 3A4 (Homo sapiens) (P08684 whole entry, looked up): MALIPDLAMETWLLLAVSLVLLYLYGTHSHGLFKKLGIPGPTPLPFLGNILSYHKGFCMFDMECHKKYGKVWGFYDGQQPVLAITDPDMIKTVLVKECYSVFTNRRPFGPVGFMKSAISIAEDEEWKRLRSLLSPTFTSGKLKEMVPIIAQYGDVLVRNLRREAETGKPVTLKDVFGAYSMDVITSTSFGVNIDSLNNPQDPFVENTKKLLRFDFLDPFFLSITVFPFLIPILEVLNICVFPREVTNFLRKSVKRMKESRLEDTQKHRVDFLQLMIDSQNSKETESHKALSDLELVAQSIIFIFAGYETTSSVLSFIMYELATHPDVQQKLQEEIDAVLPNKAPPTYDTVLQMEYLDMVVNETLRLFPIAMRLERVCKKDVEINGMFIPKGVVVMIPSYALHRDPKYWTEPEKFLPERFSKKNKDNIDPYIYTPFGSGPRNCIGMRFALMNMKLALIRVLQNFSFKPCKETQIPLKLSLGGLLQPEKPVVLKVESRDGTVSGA
In the case of `CCC[C@@H]1C[C@@]1(CCC)C(NC(=O)c1cccs1)c1ccc(Cl)cc1` (stereo partly drawn), the AC50 was 6.31 µM (active).
With `Cc1cc2[nH]c(=O)c3ccccc3n2n1` the “activity, negative = inhibition” value was -11%.
`COC(=O)C1=C(C)OC(N)=C(C#N)C1C1CCCCC1` (stereo not drawn) was tested, and the AC50 was 7.08 µM (active).
With `FC(F)(F)c1cc(C(F)(F)F)c2ccc(N/N=C/c3cccc(Cl)c3)nc2n1` the “activity, negative = inhibition” value was 5.99%.
For `NNC(=O)CNC(c1ccccc1)c1cc(Br)ccc1NC(=O)c1ccccc1Br` (stereo not drawn), the AC50 was 0.794 µM (active).
With `CNc1ncnc2ccc(-c3cccc(NS(C)(=O)=O)c3)cc12` the AC50 was 12.6 µM (active).
In the case of `Cc1cc(=O)oc(C)c1C(=O)NCc1ccccn1`, the “activity, negative = inhibition” value was -10.8%.
For `CCNc1ncc2nc(C)c(=O)n(C3CC3)c2n1`, the “activity, negative = inhibition” value was -24.2%.
With `CC(C)=CCC/C(C)=C/CO/N=C1/C[C@@H](O)[C@@H](O)[C@@H]2[C@@H]3C(=O)N(C4CCCCC4)C(=O)[C@H]3CC[C@@H]12` the activity, negative = inhibition was -27% [at 11.4 µM].
For `COc1cc(Cl)c(CC(=O)c2c[nH]c3ccccc23)cc1OC`, the AC50 was 2.51 µM (active).
`CC1CSc2nc3sc4c(c3c(=O)n21)CCCC4` (stereo not drawn) was tested, and the AC50 was 12.6 µM (active).
`O=C(CCCCC(=O)Nc1c(I)cc(I)c(C(=O)O)c1I)Nc1c(I)cc(I)c(C(=O)O)c1I` was tested, and the “activity, negative = inhibition” value was -16% [at 25.6 µM].
`CNc1ncncc1-c1ccccc1C` was tested, and the AC50 was 0.631 µM (active).
`CCCCC(=O)NCCc1c(Cc2ccccc2)[nH]c2ccccc12` was tested, and the AC50 was 0.794 µM (active).
In the case of `COCCNc1ncnc2ccc(-c3cccnc3)cc12`, the AC50 was 10 µM (active).
With `C=CCNC(=O)CC(=O)N/N=C/c1cccc(Br)c1` the AC50 was “inactive”.
For `O=C(Nc1c(C(=O)N2CCOCC2)cnn1-c1ccccc1)c1ccco1`, the “activity, negative = inhibition” value was -5.43%.
In the case of `Nc1ccccc1C(=O)/C=C\c1ccc2c(c1)OCO2`, the AC50 was 3.16 µM (active).
With `COc1cccc(-c2ccc3ncnc(Nc4ccccc4)c3c2)c1` the AC50 was 10 µM (active).
`COc1ccc(C=O)cc1COc1ccc(C)cc1[N+](=O)[O-]` was tested, and the “activity, negative = inhibition” value was 9.27%.
`O=C(CCc1nc2ccccc2c(=O)[nH]1)OCC(=O)N1CCN(S(=O)(=O)c2ccccc2)CC1` was tested, and the AC50 was 7.94 µM (active).
For `CCOC(=O)Cc1cc(=O)n2[nH]c(C)c(C#N)c2n1`, the AC50 was “inactive”.
For `COc1ccc(-n2nc(C(=O)NCC(=O)Nc3ccccn3)c3ccccc3c2=O)cc1`, the AC50 was 3.55 µM (active).
`O=C1[C@@H]2[C@@H](C(=O)N1c1ccc(OCc3ccccc3)cc1)[C@@H]1c3ccccc3[C@@H]2[n+]2ccccc21` was tested, and the activity, negative = inhibition was -9.33% [at 11.4 µM].
`CCCCCSc1nncc(=O)[nH]1` was tested, and the “activity, negative = inhibition” value was 2.96% [at 11.4 µM].
`Cc1cc(Nc2ccccc2)nc(N)n1` was tested, and the “activity, negative = inhibition” value was 7.63%.
For `CCOC(=O)C1=C(N)n2c(s/c(=C/c3ccccc3)c2=O)=C(C(=O)OCC)C1c1ccccc1` (stereo not drawn), the “activity, negative = inhibition” value was -8.49%.
`Cc1cc(C(C)(C)C)c(O)c(C)c1CC1=NCCN1` gave an activity, negative = inhibition of -21.5% [at 25.6 µM].
In the case of `O[C@H](CCCN1CCN(c2ncc(F)cn2)CC1)c1ccc(F)cc1`, the “activity, negative = inhibition” value was -19.9%.
With `COc1ccc(S(=O)(=O)N2CCCCCC2)cc1N(C)S(=O)(=O)c1ccc(Cl)cc1` the activity, negative = inhibition was -26.2% [at 2.29 µM].
In the case of `Cc1ccc(-c2ccc(CCC(=O)O)n2CC2CCCO2)cc1` (stereo not drawn), the activity, negative = inhibition was 18.1% [at 2.29 µM].
For `CN(C)c1oc(-c2ccccc2)nc1C#N`, the “activity, negative = inhibition” value was -21.4%.
`CCc1nnc(NC(=O)c2c(C)nn(-c3ccccc3)c2Cl)s1` showed an activity, negative = inhibition of 4.89% [at 2.29 µM].
Molecule `CCOC(=O)c1c(NC(=O)CSc2nnc(C)s2)sc2c1CCCCC2` has an activity, negative = inhibition of -23.9% [at 2.29 µM].
In the case of `CC(=O)Nc1ccc([N+](=O)[O-])cn1`, the “activity, negative = inhibition” value was 3.23%.
With `O=C(/C=C\c1ccc(O)c(O)c1)O[C@@H](Cc1ccc(O)c(O)c1)C(=O)O` the “activity, negative = inhibition” value was -7.45%.
For `c1cncc(CNc2nc(-c3ccoc3)nc3ccccc23)c1`, the AC50 was 7.94 µM (active).
In the case of `Cc1cc([N+](=O)[O-])c(C)c(Br)c1C`, the activity, negative = inhibition was -7.05% [at 11.4 µM].
For `Cc1cc(C)cc(Oc2coc3cc(OC(=O)c4cccs4)ccc3c2=O)c1`, the AC50 was “inactive”.
With `COc1ccc2[nH]cc(CCNc3ccnc(-c4ccccc4C)n3)c2c1` the AC50 was 3.16 µM (active).
For `Cc1cc2c(nc1C)CCCN2CC(O)CN1CCCc2nc(C)c(C)cc21`, the activity, negative = inhibition was -8.33% [at 11.4 µM].
Work on `CCN(CC)C(=O)CSc1nc2ccc(NC(=O)CSc3nnc(COc4ccccc4C)n3C)cc2s1` yielded an activity, negative = inhibition of -17.9% [at 2.29 µM].
For `Cc1ccc(C(=O)C(OC(=O)COc2ccccc2C)c2ccccc2)cc1` (stereo not drawn), the AC50 was 10 µM (active).
`COCCCNCC(=O)c1c(N)n(Cc2ccccc2)c(=O)n(C)c1=O` was tested, and the activity, negative = inhibition was -9.63% [at 2.29 µM].
For `Cc1cccc(NC(=O)NNC(=O)c2cc(-c3ccccc3Cl)nc3ccccc23)c1`, the AC50 was 3.98 µM (active).
In the case of `CSc1ccccc1N1CCN(C(=O)Nc2ccc3c(c2)NC(=O)CO3)CC1`, the “activity, negative = inhibition” value was 8.81%.
For `Cc1ccc(CS(=O)(=O)CCC(=O)NCCCN2CCCC2=O)cc1`, the “activity, negative = inhibition” value was 1.96%.
`COc1ccccc1-c1cc(NCc2cccnc2)ncn1` was tested, and the AC50 was 5.01 µM (active).
With `O=C(NCc1ccc(F)cc1)C(c1ccncc1)N(C(=O)c1csnn1)C1CC1` (stereo not drawn) the AC50 was 2 µM (active).
`C=CC[C@@H](C(=O)O)c1ccccc1` showed an activity, negative = inhibition of -1.41% [at 11.4 µM].
In the case of `COc1ccccc1N1CCN(C(=O)C(NS(=O)(=O)c2cccs2)c2ccccc2)CC1` (stereo not drawn), the AC50 was 2 µM (active).
Work on `OC[C@@H]1O[C@@H](n2cnc3c(SCc4ccccc4)ncnc32)[C@@H](O)[C@H]1O` yielded an activity, negative = inhibition of 7.88% [at 11.4 µM].
With `CCc1c(C)c(C#N)c2nc3ccccc3n2c1Nc1c(C)n(C)n(-c2ccccc2)c1=O` the AC50 was 7.94 µM (active).
For `Cn1c(-c2ccc(F)cc2)cnc1NCc1cccc(F)c1`, the AC50 was 8.91 µM (active).
`CCNC(=S)NNC(=O)CCn1c2ccccc2c2ccccc21` was tested, and the AC50 was 4.47 µM (active).
In the case of `COc1ccccc1CNc1ccnc(-c2ccc(N(C)C)cc2)n1`, the AC50 was 7.94 µM (active).
For `COc1cc(C(=O)OC(C)C(=O)Nc2ccc3c(c2)OCO3)ccc1OCc1c(C)noc1C` (stereo not drawn), the AC50 was 0.631 µM (active).
For `Cc1ccc(Nc2nc(-c3sc(NC(=O)c4ccc([N+](=O)[O-])cc4)nc3C)cs2)cc1`, the AC50 was 10 µM (active).
For `CCOC(=O)c1cnc(SCCc2ccccc2)nc1N`, the “activity, negative = inhibition” value was -14.7%.
In the case of `CCCCN=C1N/C(=C\c2ccco2)C(=O)N1c1ccccc1`, the “activity, negative = inhibition” value was -25.2%.
With `O=C(CNC(=O)c1cccs1)NCC(=O)OCc1ccc(Cl)cc1Cl` the AC50 was 7.08 µM (active).
Molecule `COc1ccc2c3c([nH]c2c1)[C@@H]1C[C@@H]2[C@@H](C[C@H](O)[C@H](OC)[C@H]2C(=O)O)CN1CC3` has an activity, negative = inhibition of -7.07% [at 25.6 µM].
Work on `Clc1ccc(Cn2c(-c3cccnc3Cl)nc3ccccc32)c(Cl)c1` yielded an activity, negative = inhibition of -20.9% [at 2.29 µM].
`CC1=C(C(=O)OCc2ccccc2)C(c2ccccc2)NC(=O)N1CCCCCC(=O)O` (stereo not drawn) was tested, and the “activity, negative = inhibition” value was -1.28%.
For `COc1ncc2nc(-c3cccs3)c(=O)n(CCc3ccccc3)c2n1`, the AC50 was 10 µM (active).
In the case of `C/C(CCC(=O)OC[C@@H]1O[C@H](C#Cc2ccccc2)C=C[C@@H]1Oc1ccc(C)cc1)=N/O[C@@H](C)c1cn([C@H](CO)Cc2ccccc2)nn1`, the AC50 was 3.98 µM (active) and 3.16 µM (active).
With `CCC(C)(C)NC(=O)c1ccc2c(c1)N(CC(=O)OC)C(=O)C(C)(C)O2` the “activity, negative = inhibition” value was -14.5%.
With `COc1ncc2nc(-c3ccc(F)cc3)c(=O)n(Cc3ccc(F)cc3)c2n1` the AC50 was 3.16 µM (active).
With `Nc1cc(-c2nn[nH]n2)ccc1F` the “activity, negative = inhibition” value was -28.5%.
`N#Cc1c(-c2ccccc2)no[n+]1[O-]` was tested, and the AC50 was 12.6 µM (active).
`Clc1ccccc1-c1nc(NC2CCNCC2)c2ccccc2n1` was tested, and the “activity, negative = inhibition” value was -3.64%.
For `O=C1C2C3C=CC(C3)C2C(=O)N1c1ncn[nH]1` (stereo not drawn), the “activity, negative = inhibition” value was -2.95%.
For `Nc1ncc(-c2ccccc2)n1CC1CCCO1` (stereo not drawn), the AC50 was 7.08 µM (active).
`CCOC(=O)c1cc(-c2ccccc2)sc1NC(=S)Nc1cc(C)ccn1` was tested, and the AC50 was 2.82 µM (active).
`CCCc1cc(=O)[nH]c(=S)[nH]1` showed an activity, negative = inhibition of -10.8% [at 25.6 µM].
With `COc1ccc(CCN(C)Cc2ccc(OCc3ccccc3)c(OC)c2)cc1OC` the AC50 was 0.631 µM (active).
Work on `COCCCNCCCCOc1c(Cl)cc(C)cc1Br` yielded an activity, negative = inhibition of -14.4% [at 2.29 µM].
For `C=CCNC(=S)N1CCN(c2ncc3c(=O)c(C(=O)O)cn(CC)c3n2)CC1`, the “activity, negative = inhibition” value was 2.96%.
With `COc1ccc(N(CC(=O)N/N=C/c2cccs2)S(=O)(=O)c2ccc(OC)c(OC)c2)cc1` the AC50 was 1.12 µM (active).
With `C[C@H](C(=O)O)c1cccc(Oc2ccccc2)c1` the activity, negative = inhibition was -0.468% [at 25.6 µM].
`C[C@@]12CC(=O)[C@@H]3[C@@H](CCC4=CC(=O)CC[C@]43C)[C@@H]1CC=C2CC(=O)O` showed an activity, negative = inhibition of -10.5% [at 11.4 µM].
`COc1cccc(/C=N/NC(=O)c2cc(-c3cccn3C)n[nH]2)c1` showed an activity, negative = inhibition of -9.54% [at 2.29 µM].
For `Cc1c(C=NCCOCc2ccccc2)cnn1C`, the “activity, negative = inhibition” value was -18.1%.
With `CCCCNC(=O)NS(=O)(=O)c1cnccc1Sc1ccc(Cl)cc1` the activity, negative = inhibition was -25.5% [at 2.29 µM].
For `CN(C)Cc1ccccc1-c1nccc(NC2CC2)n1`, the AC50 was 15.8 µM (active).
`CN(C)c1ncc2nc(-c3cccc(C#N)c3)c(=O)n(C[C@H]3CCCO3)c2n1` was tested, and the “activity, negative = inhibition” value was -10.8%.
In the case of `COc1ccc(CCN(C(=O)C(F)(F)F)C(C(=O)NC2CCCC2)c2cccs2)cc1` (stereo not drawn), the AC50 was 3.55 µM (active).
For `COc1cccc(Nc2ncc3nc(-c4ccc(F)cc4)c(=O)n(CCC#N)c3n2)c1`, the AC50 was 3.16 µM (active).
`Cc1ccc(SCC(=O)NNC(=O)C2CCCCC2)cc1` was tested, and the AC50 was 7.94 µM (active).
For `Cc1c2cnccc2c(C)c2c1c1ccccc1n2CCOC(=O)c1ccccc1`, the AC50 was 0.631 µM (active).
`Cn1c(=O)c(-c2cccs2)nc2cncnc21` was tested, and the AC50 was 7.94 µM (active).
With `N#Cc1nc(COc2ccccc2Cl)oc1NCc1ccco1` the AC50 was 5.01 µM (active).
With `O=C(O)c1cc(C(=O)O)nc(C(=O)O)c1` the activity, negative = inhibition was -8.29% [at 11.4 µM].
